Experimental data from PubChem BioAssay (Tox21).
Records with an inconclusive call do not appear. Calls of active or inactive are those of the source. Calls come from the whole dose curve; as a rule, active = well fitted curve in the direction sought with a large enough effect in the repeat runs; inconclusive = weak or mixed curves; inactive = no such curve, though single readings can be large; an effect the other way counts as inactive or inconclusive.

Columns and labels:
[1] = qHTS RealTime-Glo MT Cell Viability Assay in HepG2 cells - 40 hour (AID 1224870); note: nearly all actives have a fitted effect of over 50% in size; note: potency is the fitted concentration of half-maximal effect
In short: (§1)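 HepG2 cells (600/well) mixed with RealTime-Glo MT reagent, settled 5 h at 37 C/5% CO2 before compound addition. Nonlytic NanoLuc luminescence from viable-cell prosubstrate reduction read repeatedly during 40 h treatment at 37 C.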

[2] = qHTS RealTime-Glo MT Cell Viability Assay in HEK293 cells - 16 hour (AID 1224872); note: nearly all actives have a fitted effect of over 50% in size; note: potency is the fitted concentration of half-maximal effect
In short: (§2)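 HEK293 cells seeded with NanoLuc/prosubstrate reagent, rested 5 h at 37 C, then dosed and kept at 37 C up to 40 h. Nonlytic real-time luminescence from viable cells read at 0, 8, 16, 24, 32 and 40 h.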

[3] = qHTS RealTime-Glo MT Cell Viability Assay in HEK293 cells - 40 hour (AID 1224874); conditions: RealTime-Glo luminescence; max response: hits give low values; note: nearly all actives have a fitted effect of over 50% in size; note: potency is the fitted concentration of half-maximal effect
In short: (§3)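 Tox21 screen in HEK293 using RealTime-Glo MT chemistry, with cells and reagent co-dispensed. Luminescence proportional to viable cell number was captured at intervals during 40 h compound exposure at 37 C.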

[4] = qHTS RealTime-Glo MT Cell Viability Assay in HepG2 cells - 32 hour (AID 1224877); note: nearly all actives have a fitted effect of over 55% in size; note: potency is the fitted concentration of half-maximal effect
In short: (§4)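 HepG2 cells (600/well) were dispensed with RealTime-Glo reagents, incubated 5 h at 37 °C, then treated with compounds in DMSO for up to 40 h. Nonlytic NanoLuc luminescence reflecting viable cells was read at each stated time point.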

[5] = A CellTox Green Cytotoxicity Assay to monitor cytotoxicity in HepG2 cells - 40 hour (AID 1224879); note: nearly all actives have a fitted effect of over 40% in size; note: potency is the fitted concentration of half-maximal effect
In short: (§5)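 Nonlytic assay: viable cells exclude the dye, so fluorescence scales with cell death. HepG2 at 600 cells/well, compounds added after 5 h, signal read across 40 h.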

[6] = qHTS RealTime-Glo MT Cell Viability Assay in HEK293 cells - 0 hour (AID 1224880); note: top concentration of the series differs between compounds; nearly all actives have a fitted effect of over 45% in size
In short: as §3

[7] = A CellTox Green Cytotoxicity Assay to monitor cytotoxicity in HepG2 cells - 0 hour (AID 1224882); note: nearly all actives have a fitted effect of over 35% in size
In short: as §5

[8] = A CellTox Green Cytotoxicity Assay to monitor cytotoxicity in HepG2 cells - 32 hour (AID 1224883); note: nearly all actives have a fitted effect of over 50% in size; note: potency is the fitted concentration of half-maximal effect
In short: as §5

[9] = A CellTox Green Cytotoxicity Assay to monitor cytotoxicity in HEK293 cells - 8 hour (AID 1224884); note: nearly all actives have a fitted effect of over 35% in size; note: potency is the fitted concentration of half-maximal effect
In short: (§6)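 Seeding of HEK293 cells together with cytotoxicity dye preceded a 5 h incubation at 37 C/5% CO2. Test compounds in DMSO were then added and fluorescence monitored across 40 h.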

[10] = qHTS RealTime-Glo MT Cell Viability Assay in HepG2 cells - 16 hour (AID 1224885); note: nearly all actives have a fitted effect of over 50% in size; note: potency is the fitted concentration of half-maximal effect
In short: as §4

[11] = qHTS RealTime-Glo MT Cell Viability Assay in HEK293 cells - 24 hour (AID 1224886); note: nearly all actives have a fitted effect of over 50% in size; note: potency is the fitted concentration of half-maximal effect
In short: as §2

[12] = qHTS RealTime-Glo MT Cell Viability Assay in HEK293 cells - 8 hour (AID 1224887); note: nearly all actives have a fitted effect of over 50% in size; note: potency is the fitted concentration of half-maximal effect
In short: as §3

[13] = qHTS RealTime-Glo MT Cell Viability Assay in HepG2 cells - 0 hour (AID 1224889); note: nearly all actives have a fitted effect of over 50% in size
In short: as §4

[14] = A CellTox Green Cytotoxicity Assay to monitor cytotoxicity in HEK293 cells - 24 hour (AID 1224875); note: nearly all actives have a fitted effect of over 45% in size; note: potency is the fitted concentration of half-maximal effect
In short: as §6

[15] = A CellTox Green Cytotoxicity Assay to monitor cytotoxicity in HepG2 cells - 24 hour (AID 1224878); note: nearly all actives have a fitted effect of over 45% in size; note: potency is the fitted concentration of half-maximal effect
In short: as §5

[16] = A CellTox Green Cytotoxicity Assay to monitor cytotoxicity in HEK293 cells - 32 hour (AID 1224881); note: nearly all actives have a fitted effect of over 40% in size; note: potency is the fitted concentration of half-maximal effect
In short: as §6

[17] = A CellTox Green Cytotoxicity Assay to monitor cytotoxicity in HEK293 cells - 16 hour (AID 1224888); note: nearly all actives have a fitted effect of over 35% in size; note: potency is the fitted concentration of half-maximal effect
In short: as §6

[18] = A CellTox Green Cytotoxicity Assay to monitor cytotoxicity in HEK293 cells - 40 hour (AID 1224871); note: nearly all actives have a fitted effect of over 45% in size
In short: as §6

[19] = qHTS RealTime-Glo MT Cell Viability Assay in HepG2 cells - 8 hour (AID 1224873); note: nearly all actives have a fitted effect of over 55% in size
In short: as §1

[20] = A CellTox Green Cytotoxicity Assay to monitor cytotoxicity in HepG2 cells - 16 hour (AID 1224876); note: nearly all actives have a fitted effect of over 45% in size; note: potency is the fitted concentration of half-maximal effect
In short: as §5
% is set by controls: 0 for no effect and ±100 for the full control effect.

CC(=O)NC1(c2cccc(F)c2)CCN(CC[C@@]2(c3ccc(Cl)c(Cl)c3)CN(c3ccccc3)C(=O)CO2)CC1
inactive: Potency [6] | Potency [7] | Potency [9] | Potency [13]
active: Potency [1] 43.8 µM | Potency [2] 17.4 µM | Potency [3] 17.4 µM | Potency [4] 43.8 µM | Potency [5] 43.8 µM | Potency [8] 43.8 µM | Potency [10] 43.8 µM | Potency [11] 17.4 µM | Potency [12] 31 µM

COc1cc(C(=O)NC2CCN(C)CC2)ccc1Nc1ncc2c(n1)N(C1CCCC1)CC(F)(F)C(=O)N2C
active: Potency [1] 44.9 µM | Potency [2] 2 µM | Potency [3] 0.0179 µM | Potency [14] 20 µM | Potency [4] 40 µM | Potency [15] 40 µM | Potency [5] 22.5 µM | Potency [16] 35.7 µM | Potency [8] 25.2 µM | Potency [9] 17.9 µM | Potency [10] 40 µM | Potency [11] 0.1 µM | Potency [17] 17.9 µM
inactive: Potency [6] | Potency [13]

O=c1[nH]c2ccc(Cl)cc2o1
inactive: Potency [18] | Potency [2] | Potency [19] | max response [3] -0.887% | Potency [14] | Potency [20] | Potency [4] | Potency [5] | Potency [6] | Potency [16] | Potency [7] | Potency [8] | Potency [9] | Potency [10] | Potency [11] | Potency [12] | Potency [17] | Potency [13]

CCCCCCC(C)(C)C(=O)O
inactive: Potency [18] | Potency [2] | Potency [19] | max response [3] 4.14% | Potency [14] | Potency [20] | Potency [15] | Potency [5] | Potency [6] | Potency [16] | Potency [8] | Potency [11] | Potency [12] | Potency [17] | Potency [13]

C[C@@H](O[C@H]1OCCN(Cc2n[nH]c(=O)[nH]2)[C@H]1c1ccc(F)cc1)c1cc(C(F)(F)F)cc(C(F)(F)F)c1
active: Potency [1] 21.3 µM | Potency [2] 19 µM | Potency [20] 16.9 µM | Potency [15] 15.1 µM | Potency [5] 16.9 µM | Potency [8] 16.9 µM | Potency [10] 19 µM | Potency [11] 16.9 µM
inactive: Potency [6] | Potency [7] | Potency [9] | Potency [13]

O=C=Nc1cccc(C(F)(F)F)c1
inactive: Potency [1] | Potency [2] | Potency [19] | Potency [20] | Potency [4] | Potency [15] | Potency [5] | Potency [6] | Potency [7] | Potency [8] | Potency [9] | Potency [10] | Potency [12] | Potency [13]

O=Cc1c2ccccc2c(Cl)c2ccccc12
inactive: Potency [1] | Potency [2] | Potency [19] | Potency [14] | Potency [4] | Potency [15] | Potency [5] | Potency [6] | Potency [16] | Potency [8] | Potency [9] | Potency [12] | Potency [17] | Potency [13]

Oc1ccc(Cl)c2cccnc12
inactive: Potency [1] | Potency [2] | Potency [19] | Potency [14] | Potency [20] | Potency [15] | Potency [6] | Potency [16] | Potency [7] | Potency [9] | Potency [10] | Potency [11] | Potency [12] | Potency [17] | Potency [13]
